Unmarked numbers belong to inactive results. Active and inactive are the calls of the source.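 How the source made its calls: active means blocks over 70% of labeled estradiol binding at 10 µM, or over a set limit at 100 nM; inactive means the rest.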
Target: Estrogen receptor beta (Homo sapiens) (UniProt Q92731)
Assay: ERbeta ligand binders by competition, primary screen, cell-based, Cos7 ERbeta-GFP, flow cytometry (AID 1210);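 further: 0% = DMSO vehicle wells and 100% = complete loss of labeled estradiol signal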
Details: fluorescent estrogen binding, at 10 µM, hits give high values

Chain of Estrogen receptor beta (Homo sapiens) (Q92731 whole entry, looked up): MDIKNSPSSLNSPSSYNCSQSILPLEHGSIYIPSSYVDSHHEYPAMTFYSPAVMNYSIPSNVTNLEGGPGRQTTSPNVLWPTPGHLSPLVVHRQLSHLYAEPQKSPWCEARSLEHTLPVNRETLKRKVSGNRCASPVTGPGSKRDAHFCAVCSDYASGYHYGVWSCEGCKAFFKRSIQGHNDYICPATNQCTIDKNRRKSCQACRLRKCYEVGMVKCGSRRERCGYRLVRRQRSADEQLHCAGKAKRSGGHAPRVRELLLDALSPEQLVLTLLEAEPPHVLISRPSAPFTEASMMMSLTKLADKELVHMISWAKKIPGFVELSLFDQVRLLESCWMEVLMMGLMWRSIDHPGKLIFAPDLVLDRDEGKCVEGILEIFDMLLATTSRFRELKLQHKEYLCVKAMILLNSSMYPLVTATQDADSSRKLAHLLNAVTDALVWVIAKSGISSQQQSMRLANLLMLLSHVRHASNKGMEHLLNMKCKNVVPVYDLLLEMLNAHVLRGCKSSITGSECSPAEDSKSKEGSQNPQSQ

| Structure (SMILES) | inhibition |
| --- | --- |
| CC(=O)c1ccc2c(c1)C1C(Cl)C(Sc3ccccc3[N+](=O)[O-])CC1C(c1ccccc1[N+](=O)[O-])N2 (stereo unspecified) | 36% |
| COc1cc2c(cc1OC)CC(C)(C)NC2 | 11% |
| COc1ccc(Cn2c(N)c(C(=O)NCc3ccco3)c3nc4ccccc4nc32)cc1 | 64% |
| CCNCC1(c2ccc(OC)c(OC)c2)CCCC1 | 14% |
| Cc1ccc(S(=O)(=O)Cc2ccc(C(=O)N3CCC4(CC3)OCCO4)o2)cc1 | 56% |
| CC(=O)c1ccc2c(c1)C1C(Cl)C(Sc3ccccc3[N+](=O)[O-])CC1C(C(=O)O)N2 (stereo unspecified) | 34% |
| CC1(C)CC(CCNCc2ccc3c(c2)OCO3)(Cc2ccccc2)CCO1 (stereo unspecified) | 16% |
| COc1ccc(C2(CN)CCCC2)cc1OC | 8% |
| O=C(O)c1cccc2c1NC(C(=O)O)C1CC(Sc3ccccc3[N+](=O)[O-])C(Cl)C21 (stereo unspecified) | 0% |
| N=c1c[n+](CCc2ccc(O)cc2)[n-]o1 | 29% |
| O=C(O)c1ccc2c(c1)C1C(Cl)C(Sc3ccccc3[N+](=O)[O-])CC1C(c1cccc([N+](=O)[O-])c1)N2 (stereo unspecified) | 0% |
| COc1ccc2[nH]cc(CCN=C(N)N)c2c1 | 16% |
| COc1ccc(C2(CN)CCCC2)cc1 | 5% |
| CCOc1ccccc1N1C(=O)NC(=O)C(CCc2ccncc2)(CCc2ccncc2)C1=O | 41% |
| COc1ccc(CC2NCCc3cc(OC)c(OC)cc32)cc1OC (stereo unspecified) | 10% |
| NC(=O)c1ccc(N=Nc2c(O)[nH]c(=O)[nH]c2=O)cc1 | 11% |
| C[C@H]1CCC[C@@H](O)CCC/C=C/c2cc(O)cc(O)c2C(=O)O1 | 71% (active) |
| Cc1ccc2c(c1Cl)NC(C(=O)O)C1CC(Sc3ccccc3[N+](=O)[O-])C(Cl)C21 (stereo unspecified) | 21% |
| CC(=O)c1ccc2c(c1)C1C(Cl)C(Sc3ccccc3[N+](=O)[O-])CC1C(c1ccccc1)N2 (stereo unspecified) | 33% |
| O=C(O)c1cccc2c1NC(c1cccc([N+](=O)[O-])c1)C1CC(Sc3ccccc3[N+](=O)[O-])C(Cl)C21 (stereo unspecified) | 67% |
| O=C1C2CCN(CC2)C1Cc1ccc(O)cc1 (stereo unspecified) | 19% |
